Screening data from PubChem BioAssay.
An excerpt weighted towards active compounds, which were near 2.4% of everything screened.
Pol iota inh: inhibitors of human DNA polymerase iota; Q9UNA4; Pol iota fluorescent replication assay, 10 min; Potency, µM (top dose mostly 115 µM), without a hit: at the highest dose activity, negative = inhibition, hits mostly inhibitors; actives 1% (n = 390,000); note: potency is the fitted concentration of half-maximal effect
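Pol iota at 10 nM preincubated 15 min with compounds at room temperature; reaction started with fluorescent substrate, 50 nM final. Fluorescence read kinetically at 0 and 10 min; buffer-only wells as negative control.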
Pol eta inh-1: blocks human DNA polymerase eta activity | Potency, µM (doses to about 114 µM), for the others: at the highest dose activity change, negative = inhibition, hits mostly inhibitors | actives 1.2% (n = 390,000) | recombinant Pol eta, fluorescent DNA replication assay; note: potency is the fitted concentration of half-maximal effect; % is set by controls: 0 for no effect and ±100 for the full control effect
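Fluorescent replication assay: 50 nM final substrate added after a 15 min room-temperature compound preincubation with 10 nM enzyme. Signal taken at 0 min and again at 10 min.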
Pol kappa inh: DNA polymerase kappa (human) inhibition; purified Pol kappa, fluorescent DNA synthesis assay, 10 min; Potency, µM (highest dose often 107 µM), for inactives: top-dose activity, negative = inhibition, usual class: inhibitors; Q9UBT6; AID 588579; actives 0.53% (n = 400,000); note: potency is the fitted concentration of half-maximal effect; % is set by controls: 0 for no effect and ±100 for the full control effect
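Activity was followed as the change in fluorescence between reads at 0 and 10 min after starting the reaction with 50 nM substrate. Beforehand, 10 nM polymerase had been preincubated with compound for 15 min at room temperature.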
WRN inhibitor: blocks human WRN helicase. Q14191. Potency, µM (series often up to 114 µM), for inactives: at the top dose activity change, negative = inhibition, actives largely listed as inhibitors. WRN helicase unwinding, fluorescent forked duplex, kinetic. actives 0.46% (n = 360,000); note: potency is the fitted concentration of half-maximal effect; % is set by controls: 0 for no effect and ±100 for the full control effect; nearly all actives have a fitted effect of over 55% in size
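Kinetic fluorescence helicase assay: unwinding of a quenched forked DNA duplex (100 nM final) with 2 mM ATP final raises red fluorescence (525/598 nm). Compounds sat 15 min at room temperature with 20 nM WRN beforehand.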
Pol beta inh: blocks human DNA polymerase beta activity; actives 1.3% (n = 340,000); P06746; Potency, µM (titrated, usually from 114 µM), inactives show at the top dose activity change, negative = inhibition, usual class: inhibitors; Pol beta primer extension/strand displacement, fluorescence kinetic; note: potency is the fitted concentration of half-maximal effect; % is set by controls: 0 for no effect and ±100 for the full control effect
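Curves were derived by four-parameter Hill fits of normalized qHTS data. The kinetic fluorescent primer-extension read was taken at 0 and 10 min after 50 nM substrate, following a 15 min room-temperature preincubation of 10 nM enzyme with compounds.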
FEN1 inh: inhibitors of human flap endonuclease 1; AID 588795; Potency, µM (highest dose often 114 µM), inactives show top-dose activity change, negative = inhibition, usual class: inhibitors; Recombinant FEN1 flap cleavage, fluorescence, 15 min; actives 0.35% (n = 390,000); note: potency is the fitted concentration of half-maximal effect; % is set by controls: 0 for no effect and ±100 for the full control effect; nearly all actives have a fitted effect of over 65% in size
Target sequence (P39748 whole entry, looked up): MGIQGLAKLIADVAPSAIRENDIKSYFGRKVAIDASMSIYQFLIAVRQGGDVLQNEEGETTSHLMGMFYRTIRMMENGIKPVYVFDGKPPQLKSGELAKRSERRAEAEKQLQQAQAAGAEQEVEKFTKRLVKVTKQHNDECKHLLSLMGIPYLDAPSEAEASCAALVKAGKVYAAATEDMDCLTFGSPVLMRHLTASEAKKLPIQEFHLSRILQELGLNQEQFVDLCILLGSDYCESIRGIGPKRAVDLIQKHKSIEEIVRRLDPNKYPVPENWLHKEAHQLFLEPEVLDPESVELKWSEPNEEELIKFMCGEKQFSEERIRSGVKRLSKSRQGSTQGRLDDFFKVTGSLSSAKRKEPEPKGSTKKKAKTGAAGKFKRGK
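Steps: FEN1 (10 nM) dispensed; compound added by pin tool; 15 min at room temperature; substrate added to 50 nM final; reads at 0 min and 15 min; data normalized and fitted (four-parameter Hill).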
GALK confirm: confirmation of human galactokinase (GALK) inhibitors; actives 70% (n = 150); purified GALK, Kinase-Glo ATP depletion luminescence; Potency, µM (series often up to 115 µM), for inactives: at the highest dose activity, negative = inhibition, hits mostly inhibitors; shares compounds with Pol eta inh-1; AID 2015
GALK redox cs: redox cycling activity in phenol red-HRP assay. shares compounds with Pol eta inh-1. Phenol red-HRP H2O2 redox cycling, absorbance 600 nm. Potency, µM (series often up to 115 µM), without a hit: at the highest dose activity change, negative = H2O2 signal, actives largely listed as inhibitors. actives 40% (n = 150)
HEK293 viability: reduces HEK-293 cell viability in GALK counter-screen; actives 10% (n = 170); HEK-293 viability, ATP luminescence (CellTiter-Glo), 24/48 h; shares compounds with Pol eta inh-1; Potency, µM (highest dose often 46.1 µM), for the others: top-dose activity change, negative = cytotoxicity, hits mostly inhibitors; note: potency is the fitted concentration of half-maximal effect; % is set by controls: 0 for no effect and ±100 for the full control effect
Pol eta inh-2: Pol eta (human) inhibition, cherry-pick confirmation | shares compounds with Pol eta inh-1 | Pol eta primer extension, TAMRA/BHQ fluorescence, 10 min | Potency, µM, most hits filed as inhibitors | actives 64% (n = 2,600) | AID 720502; note: potency is the fitted concentration of half-maximal effect
* = called active by the depositor; ? = inconclusive; / = no result given; [ ] = remark or other dose. Calls come from the whole dose curve; as a rule, active = well fitted curve in the direction sought with a large enough effect; inconclusive = small, poorly fitted or top-dose-only effect, or another doubt; inactive = no such curve, though single readings can be large; an effect the other way counts as inactive or inconclusive.

SMILES | Pol iota inh | Pol eta inh-1 | Pol kappa inh | WRN inhibitor | Pol beta inh | FEN1 inh | Pol eta inh-2 | others
COc1cc(/C=C2\C(=N)N3N=C(S(C)(=O)=O)SC3=NC2=O)ccc1OS(=O)(=O)c1ccccc1 | / | / | / | / | ? | / | / | GALK confirm=38µM*;GALK redox cs=1%;HEK293 viability=-10%
Cn1c(=O)c(Nc2ccc(O)cc2)c2c3c(cccc31)C(=O)c1ccccc1-2 | 16µM* | 14µM* | ? | ? | 32µM* | ? | ?
Cc1cc(-c2nc3ncccc3o2)ccc1NC(=O)c1ccc(Br)cc1 | 0% | -2% | 2% | / | -11% | 28% | /
O=C(CSc1nc2ccccc2[nH]1)NC1CCCC1 | ? | 40µM* | ? | ? | 14µM* | -4% | ?
O=C(CCCOc1ccc(Cl)cc1Cl)Nc1ccccc1C(=O)O | 28% | -12% | -18% | -7% | 10% | -7% | /
O=C(O)/C=C/c1ccc(S(=O)(=O)Nc2ccc3[nH]c(=O)[nH]c3c2)cc1 | ? | 25µM* | -21% | ? | -1% | -3% | ?
CCN(CCCCN1C(=O)c2ccccc2C1=O)c1ccc2c(c1)C(=O)N(C)C2=O | 16µM* | 50µM* | ? | ? | -20% | -23% | ?
O=c1[nH]c(-[n+]2ccccc2)c(/C=N/N=C(\[O-])c2ccccc2)s1 | 30% | 7% | -20% | -5% | 24% | -18% | /
CC(=O)c1ccc(NC(=O)c2noc3c2CCC3)cc1 | 25µM* | 45µM* | ? | -6%[11.6 µM] | 16µM* | -13% | ?
Cc1ccc(S(=O)(=O)N2C(c3ccc(Cl)c(Cl)c3)CC=C(C(=O)O)C2c2ccc(Cl)cc2)cc1 (configuration not stated) | / | / | / | -6% | / | / | /
CCS(=O)(=O)C1=NSC2=NC(=O)/C(=C\c3ccc(OS(=O)(=O)c4ccccc4)c(OC)c3)C(=N)N21 | -13% | 40µM* | -7% | -21% | ? | -26% | / | GALK confirm=47µM*;GALK redox cs=11%;HEK293 viability=-5%
COc1cc2oc(=O)c(CC(=O)NCCc3ccccc3)c(C)c2cc1Cl | 26% | -15% | 4% | / | 1% | 23% | /
COc1ccccc1-c1ccc(/C=C2\C=CC(=O)O2)o1 | 20µM* | 25µM* | 35µM* | ? | -100% | ? | 54*
Cc1cccc(CNc2ncnc3ccc(-c4ccoc4)cc23)c1 | -10% | -11% | 4% | / | / | -7% | / | GALK confirm=?;GALK redox cs=-4%;HEK293 viability=3%
Cc1nn(CC(=O)NCCCc2ccccc2)c(=O)c2cccn12 | 12% | -9% | 5% | 0% | 4% | 20% | /
COc1ccc2c(c1)c(=O)oc1c(C)c(OC(C)C(=O)N[C@@H](Cc3c[nH]c4ccc(O)cc34)C(=O)O)ccc12 (some centres not stated) | ? | 20µM* | ? | -14%[11.6 µM] | ? | -4% | 48*
O=C(N/N=C/c1cc(Cl)cc([N+](=O)[O-])c1O)c1ccccc1NS(=O)(=O)c1cccs1 | ? | ? | -9% | -18%[11.6 µM] | -5% | -33% | ?
COc1ccc2nc(C)cc(N/N=C/c3ccc(F)cc3)c2c1 | -20% | -5% | -13% | 5% | -3% | ? | /
CS(=O)(=O)C1=NSC2=NC(=O)/C(=C\c3ccc(OS(=O)(=O)c4ccccc4)cc3)C(=N)N21 | -45% | 50µM* | 3% | -17%[11.6 µM] | ? | -6% | / | GALK confirm=33µM*;GALK redox cs=-20%;HEK293 viability=2%
CCOC(=O)C1CCN(C(=O)c2c(C)nn(-c3ccc(F)cc3)c2-n2cccc2)CC1 | 31% | -12% | -19% | / | -23% | -1% | /
CNc1ccc(Br)cc(C(=O)/C=C/c2ccc3c(c2)OCO3)c1=O | 3.2µM* | 10µM* | 35µM* | ? | 20µM* | 50µM* | ?
CCS(=O)(=O)C1=NN2C(=N)/C(=C\c3ccc(OS(=O)(=O)c4ccccc4)cc3)C(=O)N=C2S1 | ? | 45µM* | -33% | -26% | ? | -16% | / | GALK confirm=38µM*;GALK redox cs=3%;HEK293 viability=4%
O=C(Nc1cccnc1)c1ccc(NS(=O)(=O)c2cc([N+](=O)[O-])ccc2Cl)cc1 | ? | 22µM* | -52% | -10%[11.6 µM] | ? | -1% | 76*
COc1ccc(/C=C/C(=O)NC(=S)Nc2ccc(S(=O)(=O)Nc3ccc(OC)nn3)cc2)cc1 | -3% | 56µM* | -11% | -20%[57.1 µM] | 1% | -12% | ?
O=C(O)c1ccc(-n2c(-c3cc(-c4ccco4)[nH]n3)n[nH]c2=S)cc1 | ? | 10µM* | ? | ? | ? | 3% | 30*
SMILES | Pol iota inh | Pol eta inh-1 | Pol kappa inh | WRN inhibitor | Pol beta inh | FEN1 inh | Pol eta inh-2 | others
N#Cc1ccsc1NC(=O)COC(=O)CCS(=O)(=O)c1ccccc1 | ? | 32µM* | ? | -13%[11.6 µM] | / | -2% | ?
CC(=O)Nc1ccc2cc3ccc(NC(C)=O)cc3nc2c1 | ? | ? | -18% | 8% | -21% | ? | /
CCCCC1(C)OC(=O)C(=Cc2ccc(N(CC)CC)cc2)C(=O)O1 (configuration not stated) | ? | -14% | -21% | ? | 6% | -19% | /
CC(C)NC(=O)C1(C)CSCC(=O)N1Cc1cccc(C(F)(F)F)c1 (configuration not stated) | / | / | / | 1% | / | / | /
Cc1ccc(F)cc1NC(=O)N1CCN(c2ccnc3cc(Cl)ccc23)CC1 | 30% | -24% | -8% | 0% | -23% | -13% | /
CC1CCN(c2nn3c(=O)c(C(=O)NCCCOC(C)C)cnc3s2)CC1 | 50% | -8% | 2% | / | 4% | 13% | /
C=CCc1ccccc1OCCSc1nc(-c2ccc(C(C)(C)C)cc2)nc2cc(=O)[nH]n12 | ? | ? | -32% | / | 40µM* | ? | 76*
CC1=NN(c2ccc([N+](=O)[O-])cc2)C(=O)C1 | 78% | 10% | -11% | ? | / | -2% | /
